KB-V1 MDR tox – kills drug-selected multidrug resistant KB-V1 cells; KB-V1 MDR cells viability, CellTiter-Glo, 72 h; Potency, µM (highest dose often 46.1 µM), actives largely listed as cytotoxic; 400,000 compounds, 3.4% hits; also: nearly all actives have a fitted effect of over 60% in size
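Cytotoxicity via CellTiter-Glo luminescence after 72 h compound exposure at 37 degrees C. Cells: drug-selected KB-V1 line, DMEM phenol-red free plus 10% FBS. Compounds tested at multiple concentrations; normalized data fitted to concentration-effect curves.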
SW480 rereplic – inducers of DNA re-replication in SW480 colon cancer cells; SW480 DNA re-replication, Hoechst DNA content imaging, 48 h; Potency, µM (top dose mostly 46.1 µM), hits mostly activators; 340,000 compounds, 1.8% hits; AID 624297; also: nearly all actives have a fitted effect of over 55% in size
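250 cells/well; 23 nL cpd via pin tool; 48 hr, 37 C, 5% CO2; Hoechst 40 min; imager read of total nuclear intensity, ex 405/em 500-530 nm.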
KB-3-1 tox – kills parental KB-3-1 adenocarcinoma cells | KB-3-1 viability, CellTiter-Glo ATP luminescence, 72 h | Potency, µM (doses to about 46.1 µM), hits mostly cytotoxic | 400,000 compounds, 1.4% hits; also: nearly all actives have a fitted effect of over 60% in size
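Screening of KB-3-1 cells (DMEM, 10% FBS, phenol-red free) ran from lowest to highest compound concentration; after 72 h at 37 °C viability was read luminescently and curves fitted.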
MCF10A rereplic – inducers of DNA re-replication in MCF 10A breast cells; Potency, µM (titrated, usually from 46.1 µM), usual class: activators; 350,000 compounds, 2.9% hits; MCF 10A DNA re-replication, Hoechst nuclear intensity, 48 h; also: nearly all actives have a fitted effect of over 50% in size
HT1080 IDH1KD tx – kills HT-1080 cells with IDH1 knockdown; 360,000 compounds, 2% hits; Potency, µM (series often up to 46.1 µM), actives largely listed as cytotoxic; HT-1080 IDH1 knockdown viability, ATP luminescence, 48 h
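HT-1080-IDH1KD cells (IDH1 knocked down), 750/well in RPMI with 5% FBS, treated with compound 48 h at 37 degrees C. Viability by CellTiter-Glo luminescence, normalised to DMSO and no-cell wells; concentration-response curves classed.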
HT1080NT lethal – kills 2HG-producing HT-1080-NT fibrosarcoma cells | HT-1080-NT fibrosarcoma viability, CellTiter-Glo ATP luminescence, 48 h | Potency, µM (doses to about 46.1 µM), most hits filed as cytotoxic | 360,000 compounds, 1.6% hits;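 also: NT is the 2HG producing partner of a matched IDH1 knockdown line; nearly all actives have a fitted effect of over 55% in size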
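Viability by CellTiter-Glo luminescence after 48 h compound exposure at 37C of HT-1080-NT cells (750/well, RPMI, 5% FBS). % activity scaled between DMSO wells and medium-only wells, then curve-fitted and categorized by curve class.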
Each line names hits and unclear results; the compound was inactive in the other large screens; ! = not active in a repeat. Compounds with a hit are over-represented: about 8% of the library has one in this group of screens. Calls follow the shape of the dose curve; as a rule, active = well fitted curve in the direction sought with a large enough effect; inconclusive = small, poorly fitted or top-dose-only effect, or another doubt; inactive = no such curve, though single readings can be large; an effect the other way counts as inactive or inconclusive.

CCOc1cc(CNC(=O)c2ccc3c(c2)N(C)C(=O)C2CCCCN32)cc(OCC)c1OCC (centres undefined)	none (no result: SW480 rereplic, MCF10A rereplic, HT1080 IDH1KD tx, HT1080NT lethal)
Brc1ccc(CSc2ccc3nnc(-c4cccnc4)n3n2)cc1	KB-V1 MDR tox 9.2µM, MCF10A rereplic inconclusive, HT1080 IDH1KD tx inconclusive, HT1080NT lethal inconclusive
CCOc1ccc(NC(=O)C2CCCCN2S(=O)(=O)c2ccccc2)cc1 (centres undefined)	KB-V1 MDR tox inconclusive, KB-3-1 tox inconclusive
COc1ccc(-c2noc(-c3ccccc3C(=O)N3CCOCC3)n2)cc1	KB-V1 MDR tox 9.2µM
COC1=C(N)C(=O)c2nc(-c3nc(C(=O)O)c(C)c(-c4ccc(OC)c(OC)c4O)c3N)ccc2C1=O	KB-V1 MDR tox 0.206µM, KB-3-1 tox 0.146µM, HT1080 IDH1KD tx 0.0082µM, HT1080NT lethal 0.0092µM
CC(=O)c1ccc(NC(=O)c2cc3c(=O)oc4ccc(C)cc4c3s2)cc1	none (no result: SW480 rereplic, MCF10A rereplic, HT1080 IDH1KD tx, HT1080NT lethal)
CC(C)CC1=C/C(=C/c2ccc(-c3ccccc3)o2)C(=O)O1	MCF10A rereplic 26µM
CCOc1ccc(N(C(C)C(=O)Nc2cc(Cl)ccc2OC)S(C)(=O)=O)cc1 (centres undefined)	KB-V1 MDR tox inconclusive, KB-3-1 tox 3.7µM (no result: SW480 rereplic, MCF10A rereplic, HT1080 IDH1KD tx, HT1080NT lethal)
CN(C)c1ccc(/C=C2\C=Cc3ccccc32)c(F)c1	none (no result: SW480 rereplic, MCF10A rereplic, HT1080 IDH1KD tx, HT1080NT lethal)
COc1ccc(NC(=O)CN2CCC(C(=O)c3ccc(C)cc3)CC2)c(OC)c1	MCF10A rereplic inconclusive
CCOc1ccc(S(=O)(=O)N2CCN(c3nc(-c4ccccc4)nc4ccccc34)CC2)cc1	none (no result: KB-V1 MDR tox, SW480 rereplic, KB-3-1 tox, MCF10A rereplic)
O=C(Nc1ccc(-c2cn3ccccc3n2)cc1)c1ccco1	KB-V1 MDR tox 10µM, HT1080 IDH1KD tx inconclusive, HT1080NT lethal inconclusive
COc1cc(/C=N/NC(=O)c2ccc(CN3C(=O)c4cccc5cccc3c45)cc2)cc(OC)c1O	KB-3-1 tox inconclusive, HT1080 IDH1KD tx inconclusive
Cc1ccc(NC(=O)CSc2nc3ccccc3c(=O)n2CCCC(=O)NCCCN2CCOCC2)cc1C	HT1080 IDH1KD tx inconclusive, HT1080NT lethal 16µM
CCCn1c(COc2cccc(C)c2)nc2ccccc21	none (no result: SW480 rereplic, MCF10A rereplic, HT1080 IDH1KD tx, HT1080NT lethal)
Cc1ccc(N=C2NC(=O)/C(=C/c3cn(C)c4ccccc34)S2)cc1C	KB-V1 MDR tox inconclusive, SW480 rereplic inconclusive, KB-3-1 tox inconclusive, MCF10A rereplic 21µM
CC(=O)Nc1nonc1-c1nnc(SCC(=O)N(C)c2ccccc2)n1C	none (no result: SW480 rereplic, MCF10A rereplic, HT1080 IDH1KD tx, HT1080NT lethal)
CN1CCN(NC(=O)c2cccc(C(F)(F)F)c2)CC1	SW480 rereplic 5.8µM
CCOC(=O)N1CCN(C(=O)/C(=C/c2ccccc2OC)NC(=O)c2ccccc2)CC1	KB-V1 MDR tox 7.3µM
CCOc1ccc(CNC(=S)N/N=C\c2ccc([N+](=O)[O-])cc2)cc1	none
O=C(Cn1ncc(Cl)c(Cl)c1=O)c1ccc(Cl)cc1	KB-V1 MDR tox inconclusive, SW480 rereplic inconclusive, KB-3-1 tox inconclusive, MCF10A rereplic 9.2µM, HT1080 IDH1KD tx inconclusive, HT1080NT lethal 14.6µM
COc1cc(NC(=O)c2csc(N)n2)cc(C(=O)Nc2cccc(C(F)(F)F)c2)c1	KB-V1 MDR tox 7.3µM!, SW480 rereplic inconclusive, KB-3-1 tox 5.8µM, MCF10A rereplic inconclusive, HT1080 IDH1KD tx 21µM, HT1080NT lethal 16µM
Cc1cc(NC(=O)c2cccs2)cc(-c2nc3cc(Cl)ccc3o2)c1O	KB-V1 MDR tox inconclusive (no result: SW480 rereplic, MCF10A rereplic, HT1080 IDH1KD tx, HT1080NT lethal)
CS(=O)(=O)Nc1cccc(C2=NN(S(C)(=O)=O)C(c3ccc4c(c3)OCO4)C2)c1 (centres undefined)	SW480 rereplic inconclusive, KB-3-1 tox 14.6µM, MCF10A rereplic inconclusive, HT1080 IDH1KD tx inconclusive, HT1080NT lethal inconclusive
Cc1ccc(C(c2sc3nc(-c4ccco4)nn3c2O)N2CCN(c3ccc(F)cc3)CC2)cc1 (centres undefined)	none (no result: SW480 rereplic, MCF10A rereplic, HT1080 IDH1KD tx, HT1080NT lethal)
OCC1OC(n2cnc3c(/C=C(\O)c4ccccc4)ncnc32)C(O)C1O (centres undefined)	KB-V1 MDR tox inconclusive, SW480 rereplic inconclusive, KB-3-1 tox inconclusive, MCF10A rereplic 5.8µM, HT1080 IDH1KD tx 15µM, HT1080NT lethal inconclusive
NCCC(O)(P(=O)(O)O)P(=O)(O)O	none (no result: KB-V1 MDR tox, KB-3-1 tox, HT1080 IDH1KD tx, HT1080NT lethal)
Cc1cccc(-n2nnnc2SCC(=O)c2cc(C)n(CC3CCCO3)c2C)c1 (centres undefined)	KB-V1 MDR tox inconclusive
CCCCN(C)CC(O)Cn1cc(/C=C/C(=O)c2cccs2)c2ccccc21 (centres undefined)	KB-V1 MDR tox inconclusive, SW480 rereplic 23µM, KB-3-1 tox inconclusive, MCF10A rereplic 16µM
C=C(C)CSc1nc2sc3c(c2c(=O)n1-c1ccccc1)CCC(C)C3 (centres undefined)	none (no result: SW480 rereplic, MCF10A rereplic, HT1080 IDH1KD tx, HT1080NT lethal)
COc1cc(OC)nc(C(NC(=O)C2CCN(Cc3ccc(Oc4ccccc4)cc3)CC2)c2ccccc2C)n1 (centres undefined)	HT1080 IDH1KD tx inconclusive, HT1080NT lethal 16.4µM (no result: SW480 rereplic, MCF10A rereplic)
COc1cc2ccccc2cc1C(=O)Nc1ccccc1N1CCN(S(C)(=O)=O)CC1	KB-V1 MDR tox 4.1µM
